Assay [1] in a line: Viability qHTS for spleen associated tyrosine kinase inhibitor (SYKi) drug resistant MV4-11 cells (AID 1963824). Further: nearly all actives have a fitted effect of over 35% in size. The method in brief:
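SYK-inhibitor-resistant MV4-11 AML cells were seeded at 500 per well onto compound and cultured 72 hours (37 °C, 5% CO2). CellTiter-Glo was then added, and after 10 min at room temperature, luminescence gave viability.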
In general terms: In qHTS, concentration-response curves come from the screen itself.

The nature of assay [2]: Quantitative highthroughput screen to assess conditional lethalithy of NOMO1 cells grown in RPMI1640 with untreated serum (RPMI+s) (AID 1963876). Further: nearly all actives have a fitted effect of over 35% in size. The method, boiled down:
(§1)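 Each medium arm—HPLM with 10% dialyzed FBS, or RPMI1640 with 5 mM glucose and 10% untreated or dialyzed FBS—was screened against an 11-point, 3-fold compound titration for 48 h at 37 °C, with CellTiter-Glo luminescence as endpoint.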

Assay [3] can be described thus: Quantitative highthroughput screen to assess conditional lethalithy of NOMO1 cells grown in RPMI1640 with dialyzed fetal bovine serum (RPMI+ds) (AID 1963877). Further: nearly all actives have a fitted effect of over 30% in size. On Viability: series mostly up to about 46 µM. The method, boiled down: as §1
Assay [4] can be described thus: Quantitative highthroughput screen to assess conditional lethalithy of NOMO1 cells grown in Human Plasma-Like Medium with dialyzed fetal bovine serum (HPLM+ds) (AID 1963878). Further: nearly all actives have a fitted effect of over 35% in size. The method in brief:
as §1

A short description of assay [5]: Quantitative highthroughput screen to assess conditional lethalithy of P12 Ichikawa cells grown in Human Plasma-Like Medium with dialyzed fetal bovine serum (HPLM+ds) (AID 1963879). Further: nearly all actives have a fitted effect of over 35% in size. On Viability: series mostly up to about 46 µM. The following applies: Potency: viability. The method in brief:
as §1

A short description of assay [6]: Quantitative highthroughput screen to assess conditional lethalithy of P12 Ichikawa cells grown in RPMI1640 with dialyzed fetal bovine serum (RPMI+ds) (AID 1963880). Further: nearly all actives have a fitted effect of over 35% in size. The conditions noted are these: Potency: P12-Ichikawa viability. The method in brief:
as §1

A short description of assay [7]: Quantitative highthroughput screen to assess conditional lethalithy of P12 Ichikawa cells grown in RPMI1640 with untreated serum (RPMI+s) (AID 1963881). Further: nearly all actives have a fitted effect of over 35% in size. On Viability: series mostly up to about 46 µM. The conditions noted are these: Potency: viability. The method in brief: as §1
The nature of assay [8]: Quantitative highthroughput screen to assess conditional lethalithy of SEM cells grown in Human Plasma-Like Medium with dialyzed fetal bovine serum (HPLM+ds) (AID 1963882). Further: nearly all actives have a fitted effect of over 35% in size. The method in brief:
as §1

Assay [9] is described as follows: Quantitative highthroughput screen to assess conditional lethalithy of SEM cells grown in RPMI1640 with unreated serum (RPMI+s) (AID 1963883). Further: nearly all actives have a fitted effect of over 35% in size. The method in brief:
as §1

A short description of assay [10]: Quantitative highthroughput screen to assess conditional lethalithy of SEM cells grown in RPMI1640 with dialyzed fetal bovine serum (RPMI+ds) (AID 1963884). Further: nearly all actives have a fitted effect of over 35% in size. The method in brief: as §1

Results filed as inconclusive are left out. Values without a mark were called inactive. Calls of active or inactive are those of the source. The call rests on the fitted dose curve; in most records, active means well fitted curve in the direction sought with a large enough effect; inconclusive means small, poorly fitted or top-dose-only effect, or another doubt; inactive means no such curve, though single readings can be large; an effect the other way counts as inactive or inconclusive.
Potency means the concentration at half of the fitted maximal effect.

On to `CN(C)c1ccc(Nc2nc(N)n(C(=O)c3c(F)cccc3F)n2)cc1`, for which the Potency in assay [1] is 4.17 µM (active). Also, the Potency result in assay [2] is “inactive”.
For `COCC(=O)NC/C=C/c1ccc2ncnc(Nc3ccc(Oc4ccc(C)nc4)c(C)c3)c2c1`, the Potency in [1] was 9.2 µM (active).
Turning to `CC(=O)OC1CC(C)C2(CCC3(CC(=O)OC3O)O2)C2(C)CCCC(C)(C)C12` (centres undefined), in [1], the Potency was 10 µM (active).
For the compound `C=C1C(=O)O[C@@H]2C(OC(=O)/C(C)=C\C)/C(C)=C\C(=O)/C=C(\C)C[C@H](O)[C@@H]12` (some centres undefined), in assay [1], the Potency is 1.01 µM (active).
Regarding `COc1ccc(-c2csc(NC(=O)[C@H]3CCCCN3S(=O)(=O)c3ccc(C)cc3)n2)cc1`, the Potency in assay [1] is 5.17 µM (active).
On to `Nc1ncnc2c1nc(N)n2[C@@H]1O[C@H](CO)[C@@H](O)[C@H]1O`, for which the Potency in assay [1] was 0.517 µM (active).
As to `COc1cccc(CNC(=O)Nc2nc(-c3ccncc3)cs2)c1`, the Potency in assay [1] was 18.4 µM (active).
For the compound `CC(C)CCCCC(=O)N[C@@H](CO)C(=O)N[C@@H](CC(C)C)C(=O)[C@@]1(CO)CO1`, in assay [1], the Potency was 7.31 µM (active).
Same read-out and setting: the same measure for `CC1=CC2C(CC1OC1OC(CO)C(O)C(O)C1O)C(C)CC(=O)C2C(C)C` (centres undefined): “inactive”; for `CCOC(=O)c1cc2ccc(O)cc2oc1=O`: 14.6 µM (active).
On to `C=C[C@@H]1[C@H](O[C@@H]2O[C@H](CO)[C@@H](O)[C@H](O)[C@H]2O)OC=C(C(=O)O)[C@H]1CCOC(=O)/C=C/c1ccc(O)c(O)c1`, for which the Potency result in assay [1] was “inactive”.
As for `C=C1C(O)C(O)C2(CC3C(C)=CCC4C(C)(CO)CCCC34C)OC2C1O` (centres undefined), in assay [1], the Potency entry was “inactive”.
Regarding `CN(C)CCN(Cc1ccc(-c2ccc(CNCCc3ccccc3)cc2)cc1)C(=O)CCC1CCCC1`, in assay [1], the Potency is 0.92 µM (active).
For `CCCCC(=O)N1c2ccccc2NC2=C(C(=O)CCC2)C1c1ccccc1Cl` (centres undefined), in [1], the Potency was 8.2 µM (active).
With `O=C(Nc1cccc(Br)c1)c1cccc(S(=O)(=O)N2CCCCCC2)c1`, in assay [1], the Potency is 5.25 µM (active). For the same compound, the Potency result in assay [2], in assay [3], in assay [4] and in [5] was “inactive” each time.
`Cn1cnc(-c2nccc3c(=O)[nH]c(OCCCC(F)(F)F)nc23)c1`: the Potency in [1] is 9.2 µM (active).
In the case of `Cc1c(-c2ccc3c(c2)OCO3)oc2ccc(C(O)C(C)O)cc12` (centres undefined), the Potency in assay [1] was 12.8 µM (active).
`O=C1/C(=C/c2ccc(O)c(O)c2)Oc2ccccc21`: the Potency in assay [1] was 0.517 µM (active).
Consider `C[C@@H]1C(=O)O[C@H](C)[C@H]1C[C@@H](O)[C@](C)(O)[C@H]1CC[C@@]2(O)C3=CC(=O)[C@@H]4C[C@@H](O)[C@@H](O)C[C@]4(C)C3CC[C@]12C` (some centres undefined), for which the Potency entry in assay [1] is “inactive”.
As for `Clc1ccc(Nc2nnc(Cc3ccncc3)c3ccccc23)cc1`, the Potency in [1] is 10.6 µM (active). Moreover, the Potency result in assay [2], in assay [3], in assay [4], in assay [5], in assay [6] and in assay [7] was “inactive” throughout.
As to `CNc1nc(Nc2ccc(C(=O)N3CCOCC3)cc2OC)nc2[nH]cc(Cl)c12`, in assay [1], the Potency was 6.51 µM (active).
On to `COc1cccc(-c2ccc([C@@H](Oc3cc(-c4ccc(C[C@H](N)C(=O)O)cc4)nc(N)n3)C(F)(F)F)cc2)c1`, for which the Potency in assay [1] was 20.6 µM (active).
Turning to `CC(C)C(=O)Oc1ccc(CO)cc1[C@H](CCN(C(C)C)C(C)C)c1ccccc1`, the Potency result in [1], in [2], in assay [3], in assay [4], in assay [5] and in assay [6] was “inactive” throughout. In assay [7], the Potency entry is “inactive”.
As for `C=C(COC(=O)C(C)C)C1Oc2cc(C(C)=O)ccc2C1OC(=O)C(C)C` (centres undefined), the Potency entry in assay [1] is “inactive”.
Regarding `C=C1CC[C@@H]2[C@](C)(CO)[C@H](O)CC[C@@]2(C)[C@@H]1C/C=C1/C(=O)OCC1O` (some centres undefined), the Potency in assay [1] is 3.26 µM (active).
`Nc1nc2c(ncn2[C@@H]2O[C@H](CO)[C@@H](O)[C@H]2O)c(=O)[nH]1`: in [1], the Potency entry was “inactive”.
As for `O=C(N[C@@H]1CCCc2c1cnn2-c1ccc(F)cc1F)c1ccccn1`, the Potency in [1] is 14.6 µM (active).
On to `O=C(Nc1cc2cc[nH]c2cn1)c1ccccc1`, for which the Potency in assay [1] is 9.2 µM (active); in assay [2] it was 5.9 µM (active); in assay [3], 13.2 µM (active); in assay [4], 3.32 µM (active); in [5] it was 2.96 µM (active); in assay [6], 5.9 µM (active). For the same compound, the Potency was 14.8 µM (active) in [7], 3.72 µM (active) in assay [8], 2.96 µM (active) in [9] and 3.32 µM (active) in assay [10].

These data come from PubChem BioAssay (NCATS).
